Bioassay records: PubChem, National Center for Advancing Translational Sciences (NCATS)
BRCA1 expr up: BRCA1 expression activation; MCF7-BRCA1-FFLuc reporter, luminescence, 48 h; response scale: scaled: vehicle 0%, 10 µM genistein 100%; 380,000 compounds, 1.1% hits; AID 624202; Potency, µM (highest dose often 46.1 µM), for the others: top-dose activation, most hits filed as activators; further: nearly all actives have a fitted effect of over 80% in size
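Luminescence from a BRCA1-driven firefly luciferase in MCF7 cells was the read-out, taken 15 min after substrate addition following 48 h compound exposure at 37 °C. Data were normalized to a 10 microM genistein control and DMSO vehicle.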
ERG-DNA inh: ERG Ets/DNA interaction inhibition | P11308 | fluorescence polarization, His-ERG Ets domain / labelled DNA | Potency, µM (highest dose often 76.9 µM), inactives show at the top dose FP activity, negative = inhibition, most hits filed as inhibitors | 370,000 compounds, 0.028% hits; active means well fitted inhibition curve with a large enough effect in the polarisation, with a control signal flat; inconclusive means small, poorly fitted or top-dose-only effect, or effect the other way, or a change in a side signal; inactive means no such curve, though single readings can be large or run the other way; the % refers to the polarisation;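 further: polarization taken with two DNA probes labelled with fluorescein and Texas red; % of control where 0% means no effect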
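His-tagged ERG Ets domain (1 uM in the protein solution; 300mM KCl, 50mM Tris-HCl, 1mM EDTA, 1mM DTT, pH 7.5) received compound, then a probe mix of 5 nM fluorescein-DNA and 100nM Texas-615-DNA. Fluorescence polarization was read for both dyes.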
GoLoco inh red: inhibitors of human Gai1-RGS12 GoLoco interaction (red fluorophore). 230,000 compounds, 0.44% hits. AID 880. Gai1:RGS12 GoLoco peptide FP, rhodamine, 10 min. Potency, µM (titrated, usually from 61.6 µM), without a hit: top-dose activity, negative = inhibition, usual class: inhibitors. P63096; active means well fitted inhibition curve with a large enough effect, not every such curve was filed as active; inactive means no such curve, though single readings can be large or run the other way; further: on the % scale 0 is the no-effect control and ±100 the full control effect; nearly all actives have a fitted effect of over 30% in size
Target sequence (P63096 whole entry, looked up): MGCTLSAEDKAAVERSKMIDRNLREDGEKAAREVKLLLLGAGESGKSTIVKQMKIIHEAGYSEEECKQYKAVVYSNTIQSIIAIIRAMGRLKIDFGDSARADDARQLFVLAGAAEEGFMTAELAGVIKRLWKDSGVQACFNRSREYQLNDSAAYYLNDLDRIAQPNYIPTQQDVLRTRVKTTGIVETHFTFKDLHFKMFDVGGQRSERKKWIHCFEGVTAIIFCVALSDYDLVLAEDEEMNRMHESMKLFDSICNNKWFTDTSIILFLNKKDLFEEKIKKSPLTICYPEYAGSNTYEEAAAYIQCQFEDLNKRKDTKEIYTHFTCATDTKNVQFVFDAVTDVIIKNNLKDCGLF
Anesthetic bind: binds horse apoferritin like a general anesthetic; P02791; Potency, µM (top dose mostly 77.5 µM), inactives show at the top dose activity change, negative = displacement, actives largely listed as inhibitors; apoferritin/1-aminoanthracene competitive binding, fluorescence; 350,000 compounds, 0.074% hits; further: on the % scale 0 is the no-effect control and ±100 the full control effect; nearly all actives have a fitted effect of over 20% in size
Target sequence (P02791 2-175 limits assumed): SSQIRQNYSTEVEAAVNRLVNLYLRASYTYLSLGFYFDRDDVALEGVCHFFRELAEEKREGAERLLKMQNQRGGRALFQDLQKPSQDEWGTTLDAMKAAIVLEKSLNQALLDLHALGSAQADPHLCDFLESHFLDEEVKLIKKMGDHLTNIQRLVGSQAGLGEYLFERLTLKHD
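Probe: 1-aminoanthracene (50% saturated, PBS). Protein: horse-spleen apoferritin, 10 uM. Incubation: 10 min, room temperature. Detection: 380 nm excitation, 535 nm emission. Analysis: normalized response, four-parameter Hill.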
* = called active by the depositor; i = inactive; ? = inconclusive; . = no result shown; [ ] = another dose, or the depositor's remark. Rows were chosen to be rich in hits. Some 1.2% of all compounds tested hit in one or more screens of this group. Unless noted, the call rests on the fitted dose curve; in most records, active means well fitted curve in the direction sought with a large enough effect; inconclusive means small, poorly fitted or top-dose-only effect, or another doubt; inactive means no such curve, though single readings can be large; an effect the other way counts as inactive or inconclusive. Potency means the concentration at half of the fitted maximal effect.

SMILES	BRCA1 expr up	ERG-DNA inh	GoLoco inh red	Anesthetic bind
COc1cc(OC)cc(OC)c1	.	.	18µM*	-7%
CN(CCCCCC(=O)/C=N/O)Cc1ccccc1	0%	5%	5%	-1%
CCOC(=O)c1c(-c2ccccc2)csc1N1C(=O)Nc2ccccc2N1O	-4%	-5%	1%	-10%
O=S(=O)(NCCCCNS(=O)(=O)c1cccc2cccnc12)c1cccc2cccnc12	5%	.	.	.
CCCCc1c(C)c2ccc(OCC(C)=O)cc2oc1=O	?	0%	1%	?
CSc1nc(-c2ccco2)nn1S(=O)(=O)c1ccc(C)cc1	0%	-10%	-1%	-9%
NCCOC[C@H](N)C(=O)O	.	.	1%[14.2 µM]	.
O=C(CSc1nnc(-c2cccc(Br)c2)o1)N1CCNC1=O	10µM*	-11%	.	.
COc1ccc(N2C(=O)c3ccccc3NC23CCCC3)cc1	6.3µM*	11%	-6%	0%
COc1ccc(OCCC(=O)NC2=NCCS2)cc1	26%	1%	4%	3%
N=c1oc2cc(O)ccc2cc1C(=O)Nc1ccc(F)cc1	1.6µM*	-19%	.	77%
CCOC(=O)c1ccc(COC(=O)c2ccc3c(c2)-c2ccccc2C3=O)cc1	-21%	-13%	9%	-9%
O=C(Nc1ncc(Cc2cccc(Cl)c2Cl)s1)C1CCCO1 (stereo not given)	?	-2%	21%	-10%
O=C(Cc1ccccc1)c1ccc(N2CCOCC2)cc1	11µM*	.	.	.
C=CCOC(=O)C(C(C)=O)C(NC(=O)OC)c1ccc(Cl)cc1 (stereo not given)	.	.	.	-13%[15.3 µM]
Cc1ccc(S(=O)(=O)N2CCN(c3nc(-c4cccs4)cc4ccccc34)CC2)cc1	0%	.	.	.
CCOC(=O)c1ccc(N2Cc3ccccc3C2)cc1O	13µM*	.	17%	-2%
C/C(=N\Nc1ncc(Cl)cc1Cl)c1ccc(OC(F)F)cc1	37%	2%	45%	8%
Cc1ccc(-c2ccc(=O)n(CC(=O)NCc3ccc(F)cc3)n2)cc1	32%	10%	-1%	8.9µM*
Cc1ccsc1/C=N/NC(=O)c1ccc(-n2cccc2)cc1	11µM*	?	25%	-18%
CCOc1ccc(-c2n[nH]c(C(=O)NN)c2C)cc1	10µM*	3%	5%	-4%
O=C(NCCCN1CCCCC1)c1ccc2c(c1)ncn2C1CCCC1	0%	5%	.	0%
Cc1ccc(-c2nc3ccccc3[nH]2)cn1	7.9µM*	-8%	.	3%
CC1=CC(C)(C)N=C(Nc2ccc(C)cc2)S1	13µM*	.	2%	?
CCOC(=O)c1ccc(N=NN(C)C)cc1	13µM*	4%	-2%	-6%
SMILES	BRCA1 expr up	ERG-DNA inh	GoLoco inh red	Anesthetic bind
Cn1c2ccccc2c(=O)c2ccc(C#CC3(N)CCCCC3)cc21	5.6µM*	-9%	.	48%
COc1cccc(/C=N/n2c(N)nc3ccccc32)c1OC	10µM*	.	6%	46%
Cc1ccc(CCNC(=O)c2ccc3c(c2)c(C)c(C)n3Cc2ccccc2)cc1	.	-3%	.	63%
C/C(=N\Nc1ccc(Cl)c(C(=O)O)c1)c1cccs1	13µM*	13%	-7%	6%
CCCc1cc2c(c(=O)o1)C(O)C1OC1C2=O (stereo not given)	.	.	.	-2%[15.3 µM]
CCCCn1cnc2c(cnn2-c2ccc(Cl)cc2)c1=O	11µM*	-3%	2%	5%
CC1CN(c2ncnc3c2cnn3-c2ccc(Cl)cc2)CC(C)O1 (stereo not given)	3.2µM*	1%	-5%	-6%
Cc1c(Cl)cccc1NC(=O)CSc1nc(=O)n(Cc2ccco2)c2c1CCC2	-11%	0%	.	-14%
O=C(Nc1ccc(Cl)cc1)N1CCC(c2ccccc2)C1 (stereo not given)	?	-2%	1%	-16%
Cn1c(NC(=O)CCC2CCCCC2)cc(=O)n(C)c1=O	2.2µM*	5%	20%	?
O=C(COc1ccc(F)cc1Br)NCc1ccccn1	?	-1%	2%	-11%
Cc1ccc2c(NC(=O)c3ccc(Br)o3)cccc2n1	4%	-24%	.	-3%
CC(=O)Nc1ccc2nc(-c3ccc(Br)o3)[nH]c2c1	10µM*	23%	4%	-3%
C[N+](C)(C)CCN(Cc1cccs1)c1ccccn1	.	.	2%[14.2 µM]	.
CCN1CCN(Cc2ccc(NC(=O)Nc3ccccc3Cl)cc2)CC1	?	-7%	-2%	-10%
CN(C)c1ccc(N=Cc2nc(-c3ccccc3)oc2OC(=O)c2cccc(Br)c2)cc1	3.2µM*	6%	13%	7%
S=C(Nc1ccc(Cl)cc1)Nc1ccc2c(c1)OCCO2	7.1µM*	3%	.	-4%
Cc1ccc(-c2ccc(CCC(=O)O)n2-c2cccc(C(=O)O)c2)cc1	7.1µM*	20%	.	-3%
CC(Cc1cccs1)NC(=O)Nc1ccc([N+](=O)[O-])cc1 (stereo not given)	5.6µM*	0%	10%	?
COc1ccc2c(Sc3ccccc3)c(C(=O)N3CCC(C)CC3)[nH]c2c1	.	-6%	.	-19%
CC1CCN(C(=O)COC(=O)c2ccc3c(c2)OCO3)CC1	2.5µM*	-5%	-1%	-22%
O=C(Nc1ccc(N2CCCCC2)cc1)c1cccnc1Cl	10µM*	-3%	79%	?
COc1ccc(C(=O)Nc2nc3ccccc3s2)cc1OC	4.5µM*	-8%	5%	-15%
O=c1c2c3c(sc2nc2n1CCCCC2)CCCCC3	.	.	-3%	1%
CC(=O)c1cccc(NC(=O)N2CCc3ccccc3C2)c1	8.9µM*	-1%	-2%	?
Cc1ccc(O)c(NC2=C(Cl)C(=O)N(Cc3ccccc3)C2=O)c1	-43%	2%	0%	22µM*
